SMILES strings stand for the structures. The panel holds about 83,000 compounds, 20% with a hit somewhere; the sample as a whole holds those more often.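 Plates (96-well) were seeded with cells, treated with compound at one concentration, and incubated for 48 hours before percent growth was determined.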 Values without a mark were called inactive. Activity calls are given as the source filed them. How the source made its calls: active means growth percent below 10; inactive means the rest.

Test systems include HCT-15 colon; HT29 colon; SNB-75 CNS; SNB-19 CNS; U251 CNS; PC-3 prostate; SK-MEL-5 melanoma; UACC-62 melanoma; LOX IMVI melanoma; SK-MEL-28 melanoma.
Common to all, as to test: NCI-60 one-dose screen, 48 h (100 = growth as untreated, 0 = no growth, -100 = all killed)
Common to all, as to settings: 10 µM

As for `O=C(CCl)Nc1ccc(Cc2ccc(NC(=O)CCl)cc2)cc1`, the growth in the assay on HCT-15 colon was -39.7% (active); with HT29 colon it was -39.1% (active); with SNB-75 CNS, 61.1%; in the assay with SNB-19 CNS, 26.3%; with U251 CNS it was -85.7% (active); in the assay on PC-3 prostate it was 2.98% (active). Also, the growth in the assay on SK-MEL-5 melanoma was -88.5% (active); in the assay on UACC-62 melanoma it was -9.18% (active); with LOX IMVI melanoma it was -84.6% (active); with SK-MEL-28 melanoma, 5.21% (active).

In the case of `C=CCn1c(SCC(=O)Nc2ccc(C(=O)/C=C/c3cc(OC)c(OC)c(OC)c3)cc2)nnc1-c1cc(-c2ccc(Cl)cc2)nc2ccccc12`, the growth in the assay with HCT-15 colon was 59.5%; in the assay with HT29 colon, 74.7%; in the assay on SNB-75 CNS, 68.8%; in the assay with SNB-19 CNS, 84.1%; in the assay on U251 CNS, 86.3%; with PC-3 prostate, 71.7%. Also, the growth was 91% in the assay with SK-MEL-5 melanoma, 84.2% with UACC-62 melanoma, 75.5% in the assay on LOX IMVI melanoma and 100% in the assay on SK-MEL-28 melanoma.

Regarding `O=C1c2ccccc2C(=O)N1CCCCNc1ccccc1`, the growth in the assay with HCT-15 colon is 96.8%; in the assay on HT29 colon, 110%; in the assay on SNB-75 CNS, 90.8%; in the assay with SNB-19 CNS it was 96.8%; in the assay with U251 CNS, 86.3%; with PC-3 prostate, 75.5%. Also, the growth in the assay with SK-MEL-5 melanoma was 105%; in the assay on UACC-62 melanoma, 96%; with LOX IMVI melanoma it was 117%; in the assay with SK-MEL-28 melanoma it was 113%.

Turning to `CC1(C)N=C(N)N=C(N)N1c1cccc(C#N)c1`, the growth is 33% with HCT-15 colon; 35.9% in the assay with HT29 colon; 77.4% with SNB-75 CNS; 66.8% with SNB-19 CNS; 28.5% in the assay with U251 CNS; 43.1% in the assay on PC-3 prostate. In addition, the growth in the assay on SK-MEL-5 melanoma was 52.4%; in the assay with UACC-62 melanoma, 54.1%; in the assay on LOX IMVI melanoma it was 21%; in the assay on SK-MEL-28 melanoma, 95%.

As for `CN1CCN(CCC(=O)Nc2cccc(-n3cc(-c4ccncc4)c(-c4ccc(Cl)c(O)c4)n3)c2)CC1`, the growth is 39.3% in the assay on HCT-15 colon; 4.91% (active) in the assay on HT29 colon; 24.5% in the assay with SNB-75 CNS; 55% with SNB-19 CNS; 32.4% in the assay with U251 CNS; 29.3% with PC-3 prostate. Moreover, the growth in the assay with SK-MEL-5 melanoma is 24.2%; in the assay with UACC-62 melanoma, 46.9%; in the assay with LOX IMVI melanoma, 15.7%; in the assay on SK-MEL-28 melanoma, 57.7%.

With `Nc1ccc(CC[C@H]2CCC/C=C/[C@@H]3C[C@H](O)C[C@H]3[C@H](O)/C=C/C(=O)O2)cc1`, the growth in the assay with HCT-15 colon was 6.58% (active); in the assay with HT29 colon, -39.8% (active); in the assay with SNB-75 CNS, 32.3%; in the assay with SNB-19 CNS it was 29.5%; in the assay with U251 CNS, 15.8%; in the assay with PC-3 prostate, 12.9%. For the same compound, the growth was -84.9% (active) in the assay on SK-MEL-5 melanoma, 11.7% with UACC-62 melanoma, -74.4% (active) in the assay on LOX IMVI melanoma and 5.16% (active) in the assay with SK-MEL-28 melanoma.

Regarding `CC(=O)Nc1ccc2c(c1)C(=O)c1cccc(C(=O)O)c1-2`, the growth in the assay on HCT-15 colon was 107%; with HT29 colon it was 115%; with SNB-75 CNS, 91%; in the assay on SNB-19 CNS, 101%; in the assay on U251 CNS it was 108%; in the assay on PC-3 prostate, 99.5%. The growth with SK-MEL-5 melanoma is 95.5%; in the assay on UACC-62 melanoma, 109%; in the assay with LOX IMVI melanoma, 109%; in the assay on SK-MEL-28 melanoma, 97.9%.

Consider `C=CCn1c(SCC(=O)Nc2ccc(C(=O)/C=C/c3ccc(OC)cc3)cc2)nnc1-c1ccc(OC)c(OC)c1`, for which the growth in the assay with HCT-15 colon was 83.8%; with HT29 colon, 89.8%; in the assay on SNB-75 CNS it was 76.4%; in the assay with SNB-19 CNS, 89%; with U251 CNS it was 87.4%; with PC-3 prostate it was 67.2%. Further, the growth in the assay with SK-MEL-5 melanoma is 62.8%; in the assay on UACC-62 melanoma, 75.7%; in the assay on LOX IMVI melanoma, 86.5%; in the assay on SK-MEL-28 melanoma, 105%.

For the compound `COc1cc(/C=C2\CCCC3=C2NC(N)=NC3c2cc(OC)c(OC)c(OC)c2)cc(OC)c1OC` (stereo not given), the growth was -4.55% (active) with HCT-15 colon; -35.4% (active) in the assay on HT29 colon; 45.7% with SNB-75 CNS; 61.6% with SNB-19 CNS; -85.2% (active) in the assay with U251 CNS; 25.9% in the assay on PC-3 prostate. Also, the growth is -96.5% (active) with SK-MEL-5 melanoma, -41.1% (active) with UACC-62 melanoma, -46.7% (active) in the assay on LOX IMVI melanoma and 24.9% in the assay on SK-MEL-28 melanoma.

In the case of `COc1cccc(-c2nc3sccn3c2-c2cccc(S(C)(=O)=O)c2)c1`, the growth in the assay on HCT-15 colon is 95.3%; in the assay with HT29 colon, 118%; in the assay with SNB-75 CNS, 95.1%; in the assay with SNB-19 CNS it was 99.2%; with U251 CNS, 106%; with PC-3 prostate, 94.7%. Moreover, the growth with SK-MEL-5 melanoma is 94.8%; in the assay with UACC-62 melanoma, 99.4%; in the assay with LOX IMVI melanoma, 88.6%; in the assay on SK-MEL-28 melanoma it was 112%.

On to `COc1cc(-c2nn(-c3cccc(NC(=O)CN4CCOCC4)c3)cc2-c2cccnc2)ccc1Cl`, for which the growth was 66.7% with HCT-15 colon; 65.2% in the assay with HT29 colon; 65.5% with SNB-75 CNS; 88% with SNB-19 CNS; 92.7% with U251 CNS; 58% in the assay on PC-3 prostate. Also, the growth is 48.2% with SK-MEL-5 melanoma, 61.4% with UACC-62 melanoma, 63.3% with LOX IMVI melanoma and 84.3% in the assay on SK-MEL-28 melanoma.

With `CC(=O)N[C@H](C(=O)N[C@@H](CCCNC(=N)N)C(=O)N[C@@H](CCCCN)C(=O)N[C@@H](CCCNC(=N)N)C(=O)N[C@]1(C)CCCCCC/C=C\CCC[C@@](C)(C(=O)N[C@@H](CCCNC(=N)N)C(=O)N[C@@H](CCC(=O)O)C(=O)N[C@@H](CC(C)C)C(=O)N[C@H](C(=O)N[C@@H](CCC(=O)O)C(N)=O)C(C)C)NC(=O)[C@H](CCC(N)=O)NC(=O)[C@H](CC(C)C)NC(=O)[C@H](CC(C)C)NC(=O)[C@H](CCCNC(=N)N)NC(=O)[C@H](CCCNC(=N)N)NC(=O)[C@H](CC(C)C)NC1=O)C(C)C`, the growth is -10.8% (active) in the assay with HCT-15 colon; 15.7% in the assay on HT29 colon; 2.79% (active) with SNB-75 CNS; 6.45% (active) with SNB-19 CNS; -40.9% (active) in the assay with U251 CNS; -4.64% (active) in the assay with PC-3 prostate. The growth in the assay on SK-MEL-5 melanoma is -68.8% (active); in the assay with UACC-62 melanoma it was -43.3% (active); in the assay with LOX IMVI melanoma it was 29.4%; in the assay with SK-MEL-28 melanoma, -29.7% (active).

On to `Cc1ccccc1N1C(=O)c2cc(S(N)(=O)=O)c(Cl)cc2NC1C` (stereo not given), for which the growth with HCT-15 colon is 108%; in the assay on HT29 colon it was 101%; in the assay with SNB-75 CNS it was 87.1%; in the assay with SNB-19 CNS, 116%; in the assay on U251 CNS, 105%; with PC-3 prostate, 93.6%. The growth in the assay with SK-MEL-5 melanoma was 104%; in the assay with UACC-62 melanoma, 114%; in the assay on LOX IMVI melanoma, 99.7%; in the assay on SK-MEL-28 melanoma it was 116%.

These data come from PubChem BioAssay (NCI).
